# Source: PubChem BioAssay
# This is a sample that favours compounds with a hit; in the whole collection about 12% have one here.
# SARS PLpro yeast – SARS-CoV PLP inhibition in yeast; AID 485353; 0.19% of 330,000 active; S. cerevisiae expressing SARS-CoV PLpro, growth rescue; Potency, µM (series often up to 32.9 µM), actives largely listed as activators; note: nearly all actives have a fitted effect of over 55% in size
# Shiga inhibitor – Shiga toxin inhibition | Vero cells, Shiga toxin protein synthesis inhibition reporter | inhibition, % at 38.7 µM | 9.2% of 290,000 active | AID 2315; in the data active = inhibition mostly above about 28%, no sharp cut-off; inactive = mostly below about 43%
# CHX counter – affects cycloheximide protein synthesis inhibition readout, counter-screen; 12% of 300,000 active; AID 2314; cell reporter, cycloheximide protein synthesis inhibition counterscreen; max response, %; in the data active = max response mostly above about 13%, no sharp cut-off; inactive = mostly below about 14%; note: read at 38.3 µM for the half of the compounds with a filed dose
# NS1 inh – inhibitors of influenza NS1 protein function | Potency, µM (highest dose often 46.1 µM) | 0.4% of 270,000 active; note: actives are rising curves; nearly all actives have a fitted effect of over 50% in size
#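 In this qHTS, NS1 from influenza A is expressed in budding yeast, where it slows growth. Cells are switched from glucose to 2% galactose medium (pH 6.0, -URA), treated with compound, and growth recovery is read at OD600.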
# Numbers stand for hits; – = inactive; ? = inconclusive; · = no result given. Unless noted, calls come from the whole dose curve.
SMILES,SARS PLpro yeast,Shiga inhibitor,CHX counter,NS1 inh
O=C(N/N=C/c1ccccn1)c1ccc2nc[nH]c2c1,–,–,–,–
CCOC(=O)c1cc2c(nc1N)CCCC2,–,–,–,–
CCc1ccc(N(C(=O)c2ccco2)C(C(=O)NC2CCCC2)c2cccnc2)cc1 (stereo not given),–,–,–,–
C(#Cc1ccccc1)C[N+]1(CC#Cc2cccc3ccccc23)CCCC1,–,–,–,–
COc1ccc(N(C(=O)c2ccco2)C(C(=O)NC2CCCC2)c2ccncc2)cc1 (stereo not given),–,–,–,–
CN1CCc2c(sc3c2C(=O)NC(c2ccc(-c4ccc(Cl)cc4)o2)N3)C1 (stereo not given),–,–,–,–
N/C(=N\OC(=O)c1ccc(Cl)cc1)c1ccn[nH]1,–,48.8,39.3,–
COc1ccccc1N1CCN(S(=O)(=O)c2c[nH]c(=O)[nH]c2=O)CC1,–,·,·,·
COc1ccc(CC(=O)NNC(=O)CSc2nnc(Cc3ccc(OC)cc3)n2-c2ccccc2)cc1,–,–,–,–
CC1Cc2cc(/C(O)=C3/C(=O)C(=O)N(CCN4CCOCC4)C3c3ccc(N(C)C)cc3)ccc2O1 (stereo not given),–,–,–,–
CC(=O)c1cc(O)c2ccccc2c1O,–,65.8,30.5,–
c1ccc(-c2nc3c(ccc4ccccc43)[nH]2)nc1,–,94,42,–
CCn1ccc(C(=O)Nc2ccc(N(C)C(C)=O)cc2)n1,–,45,23,–
CCOC(=O)c1cc(C(=O)n2cc(Cl)cn2)nn1C,–,–,–,–
Cc1cc(NC(=O)COC(=O)c2cccc(S(=O)(=O)N3CCOCC3)c2)no1,–,–,–,–
CC(C)(C)C1CCc2nc(NC(=O)Cc3cn4ccsc4n3)sc2C1 (stereo not given),–,146.4,36.6,?
COc1cc2ccccc2cc1C(=O)Nc1ccccc1Cl,–,71,86,–
COc1ccccc1Nc1nc(N)nc(CSc2nccn2C)n1,–,45,–,–
Cc1cc(/C=c2/sc3nc4ccccc4n3c2=O)c(C)n1-c1ccccn1,–,–,67.2,–
O=c1ccccn1CCOc1ccccc1Cl,–,44.7,19.1,–
Cc1cc(Cl)ccc1OC(C)C(=O)Nc1cnn(CCCC(=O)O)c1 (stereo not given),–,–,–,–
Cc1cc(S(=O)(=O)NCc2ccc(N3CCN(C)CC3)cc2)c(C)s1,–,–,–,–
CC1CC(C)CN(c2oc(-c3ccco3)nc2C#N)C1 (stereo not given),–,–,13.2,–
CCOC(=O)CSc1nc2ccccc2c(=O)n1Cc1ccco1,–,–,–,–
C=CCn1c(-c2ccc(OC)cc2)nc2nc3ccccc3nc21,–,–,37.0,–
SMILES,SARS PLpro yeast,Shiga inhibitor,CHX counter,NS1 inh
COC(=O)c1ccc(OCC(O)CNCC(c2ccc(OC)cc2)N(C)C)c(OC)c1 (stereo not given),–,52,–,–
COc1ccc(-c2csc(NC(=O)C3COc4ccccc4O3)n2)cc1OC (stereo not given),–,–,–,?
O=C(NCc1ccncc1)c1ccc2nc(Cc3ccccc3F)oc2c1,–,–,16,–
CNC(=S)N/N=C1\CC(c2ccccc2)Oc2ccccc21 (stereo not given),–,–,–,–
Cc1cc(NC(=O)c2cccc3ccccc23)cc(C)c1OCC(=O)N1CCOCC1,–,–,–,–
C/C(=N/NC(=O)c1ccccc1O)c1ccc(N2C(=O)C3CCCCC3C2=O)cc1 (stereo not given),–,56,22,–
CC(=O)Cn1cnc2c(cnn2-c2ccc(C)c(C)c2)c1=O,–,91,54,–
COc1ccccc1NC(=O)CSC(N)=O,–,–,–,–
CCN(c1ccccc1)S(=O)(=O)c1ccc(Cl)c(NC(=O)Nc2ccc(Cl)cc2C#N)c1,–,46.7,30.0,–
Cc1ccc(C(=O)N/N=C\c2ccccn2)cn1,–,62.5,40.1,–
CCN(CC)CCCN(Cc1cc2ccc(C)c(C)c2[nH]c1=O)C(=O)NC1CCCCC1,–,–,–,–
Cc1cc(C)cc(NC(=O)c2cc(Cl)sc2Cl)c1,–,–,29.7,–
Cc1ccc(NC(=O)c2ccc3snnc3c2)cc1C,–,74,37,–
CCOc1ccc(C(c2c(NC(=O)c3ccccc3)sc(C)c2C)N2CCN(C)CC2)cc1 (stereo not given),–,31.2,–,–
CC(C)(C)c1cc(-c2n[nH]c(=S)n2-c2ccccc2F)n[nH]1,–,74,40,–
N#Cc1nc(-c2ccccc2F)oc1NCc1ccccc1,–,–,18.1,–
CSc1nc(-c2ccccc2)nn1S(=O)(=O)c1ccccc1,–,–,17.5,–
CCCc1ccc(C(C)NC(=O)c2cnccn2)cc1 (stereo not given),–,–,–,–
CCCC(=O)Nc1cc(C)c(NC(=O)c2ccco2)cn1,–,·,–,–
Cc1[nH]c2ccccc2c1-c1cc(-c2cc(-c3c(C)[nH]c4ccccc34)on2)no1,·,·,·,–
COc1ccccc1/C=N/NC(=O)c1csc(C)c1C,–,39,15,–
O=C(/C=C/c1ccc(-c2ccccc2)cc1)NCc1cccnc1,–,·,28.0,–
CCCOC(=O)c1c(-c2ccc(C)cc2C)csc1NC(=O)C1C2CCC(O2)C1C(=O)O (stereo not given),–,–,–,–
Cc1nnc(NC(=O)CSc2nnc3ncccn23)s1,–,–,–,–
N#C/C(=C(/O)c1ccc(Cl)c([N+](=O)[O-])c1)c1nc2ccccc2[nH]1,–,–,–,–
SMILES,SARS PLpro yeast,Shiga inhibitor,CHX counter,NS1 inh
Cc1nc(-c2ccc(C(=O)Nc3ccc(F)cc3)cc2)cs1,–,75,35,–
NS(=O)(=O)c1ccc(CNC(=O)c2cc(S(=O)(=O)N3CCOCC3)c(Cl)cc2Cl)cc1,–,·,·,·
CCOC(=O)C1=C(C)Nc2ccc(C)cc2S1,–,–,–,–
O=C(Nc1ccccc1)C1=C[C@H](c2ccc(Br)cc2)C[C@H](OCc2ccc(CO)cc2)O1,–,69.2,41.1,–
CCOC(=O)C1CCCN(C(=O)c2cccc(NC(=O)C(CC)CC)c2)C1 (stereo not given),–,–,–,–
N#CC(C#N)=c1ccc2c(c1)NC1(CCCCC1)N=2,–,65,37,–
CN1C(=O)C(=Cc2ccc(Sc3ccccc3)o2)C(=O)N(C)C1=O,–,–,–,–
O=C(CSc1ncc(-c2ccccc2)[nH]1)Nc1cccc(O)c1,–,–,12,–
COc1cc(SC)ccc1C(=O)Nc1ccc2c(c1)OCO2,–,71,37,–
Cc1cc(C)c(C(=O)CSc2nnc(N)s2)cc1C,–,–,26,–
O=C(Nc1c(F)cc(F)cc1Br)c1cc(-c2ccco2)on1,–,–,–,–
O=C(Cn1nnc(-c2ccccc2Cl)n1)N1CCCCC1,–,110,27,–
O=C(Nc1ccccc1)Nc1cnccn1,–,24,–,–
CCCC(=O)c1ccc(N2CCN(C(=O)c3cccs3)CC2)c(F)c1,–,–,–,–
O=C(O)C(=O)/C(=C\c1ccc([N+](=O)[O-])cc1)c1ccc2ccccc2n1,–,49,27,·
CC1(C)C=C2C(=NN(c3ccccc3)C(N)=C2C#N)CO1,–,–,–,–
O=C(C1=C[C@@H](c2ccccc2)C[C@@H](OCc2ccc(CO)cc2)O1)N1CCOCC1,–,–,–,–
O=C(CSc1ccc(-c2ccccn2)nn1)N1CCCC1,–,–,25,·
C=CCN1C(=O)C2(OCCCO2)c2cc(Cl)ccc21,–,–,–,–
